The antibiotic and cytotoxicity screens of Wong et al. (2023)
Out of some 39,000 compounds screened, about 3,300 (8.5%) were called active. What follows is part of a selection rich in actives, with near analogues and random picks from the rest.

tested on: HepG2; test: cytotoxicity call (relative viability < 0.9); details: 10 µM

Compound	cytotoxicity call
C[C@H](NC(=O)c1c(N)nn2cccnc12)c1cc2cccc(C#Cc3cnn(C)c3)c2c(=O)n1-c1ccccc1	active
C[C@@H]1CN([C@@H](C)CO)C(=O)Cc2cc(NC(=O)Nc3cccc4ccccc34)ccc2O[C@H]1CN(C)Cc1ccncc1	inactive
N=C(N)c1ccc2nc(-c3cc(CC(=O)N[C@@H](CC(=O)O)C(=O)O)cc(-c4cc(S(N)(=O)=O)ccc4O)c3O)[nH]c2c1	inactive
NC[C@H]1COC2(CCCCC2)O1	inactive
C[C@H]1CN([C@@H](C)CO)C(=O)c2cccc(NC(=O)Nc3ccc(C(F)(F)F)cc3)c2O[C@H]1CN(C)CC1CCCCC1	active
COCCNC(=O)C[C@H]1CC[C@@H]2[C@H](COC[C@@H](O)CN2C(=O)Nc2ccccc2OC)O1	inactive
O=C(Nc1ccc(-c2nc3cc(NC(=O)c4ccccc4[N+](=O)[O-])ccc3o2)cc1)c1ccccc1[N+](=O)[O-]	active
C[C@H](CO)N1C[C@H](C)[C@@H](CN(C)CC2CCCCC2)OCCCC[C@H](C)Oc2ccc(NC(=O)Nc3ccc4c(c3)OCO4)cc2C1=O	inactive
C[C@H]1CN([C@@H](C)CO)C(=O)c2cc(NC(=O)Nc3ccc(F)cc3)ccc2O[C@@H]1CN(C)Cc1ccc(Cl)c(Cl)c1	inactive
CO[C@H]1CN(C)C(=O)c2cc(NS(C)(=O)=O)ccc2OC[C@H](C)N(C(=O)C2CCCCC2)C[C@H]1C	inactive
C[C@H](CO)N1C[C@H](C)[C@@H](CN(C)C(=O)C2CC2)OCc2cnnn2CCCC1=O	inactive
C[C@H](CO)N1C[C@H](C)[C@@H](CN(C)C)Oc2ccc(NC(=O)Cc3cn(C)c4ccccc34)cc2CC1=O	inactive
CC(C)C(=O)Nc1ccc([N+](=O)[O-])c(C(F)(F)F)c1	active
Cc1noc(C)c1NC(=O)Nc1ccc2c(c1)C(=O)N([C@H](C)CO)C[C@H](C)[C@@H](CN(C)C(=O)Nc1c(C)noc1C)OCCCC[C@H](C)O2	inactive
C[C@H]1CN([C@@H](C)CO)C(=O)Cc2cc(NS(=O)(=O)c3cccs3)ccc2O[C@H]1CN(C)S(C)(=O)=O	inactive
NC(=O)N1C(=O)[C@H]2[C@H](C1=O)[C@H]1C=C(c3ccc(CO)cc3)[C@@H]2[C@@H](C2CC2)N1Cc1cc2c(cc1Br)OCO2	inactive
COc1ccc(NC(=O)N(C)C[C@H]2Oc3ccc(NC(=O)Nc4ccc(C(F)(F)F)cc4)cc3C(=O)N([C@H](C)CO)C[C@@H]2C)cc1	inactive
C[C@@H]1CN([C@@H](C)CO)C(=O)c2cc(NC(=O)Nc3ccc(F)cc3)ccc2O[C@H]1CN(C)Cc1ccc(Cl)c(Cl)c1	inactive

Compound	cytotoxicity call
Cc1ccc(S[C@]2(C(=O)NC(C)C)CC(=O)N(Cc3ccccc3C(F)(F)F)[C@@H]2c2ccc(CO)cc2I)cc1	inactive
CN(C)CC(=O)N1CC2(C1)[C@@H](c1ccccc1)[C@H](CO)N2S(C)(=O)=O	inactive
COc1ccc(CN(C)C[C@@H]2OCCCC[C@@H](C)Oc3ccc(NC(=O)C4CCCCC4)cc3C(=O)N([C@H](C)CO)C[C@@H]2C)cc1	inactive
C[C@@H]1CN([C@H](C)CO)C(=O)Cc2cc(NC(=O)CCC(F)(F)F)ccc2O[C@@H]1CN(C)Cc1ccc(Cl)c(Cl)c1	inactive
C[C@@H]1CN([C@H](C)CO)C(=O)c2cc(NC(=O)Cc3ccccc3)ccc2O[C@@H](C)CCCCO[C@H]1CN(C)C(=O)Nc1ccc2c(c1)OCO2	inactive
C[C@@H]1CN([C@@H](C)CO)S(=O)(=O)c2ccc(C3=CCCC3)cc2O[C@@H]1CN(C)C(=O)c1cnccn1	inactive
Cc1noc(C)c1NC(=O)N(C)C[C@@H]1Oc2ccc(NC(=O)NC(C)C)cc2CC(=O)N([C@@H](C)CO)C[C@@H]1C	inactive
O=C1CCC(C(=O)O)CC1	inactive
C[C@H]1CN([C@@H](C)CO)C(=O)Cc2cc(NC(=O)Cc3cn(C)c4ccccc34)ccc2O[C@H]1CN(C)C(=O)Nc1ccc(C(F)(F)F)cc1	inactive
Cn1cnc(S(=O)(=O)N2C[C@@H](O)COC[C@@H]3O[C@H](CC(=O)NCc4cc(F)cc(F)c4)CC[C@H]32)c1	inactive
C[C@@H]1CN([C@@H](C)CO)C(=O)Cc2cc(NC(=O)Nc3ccc(C(F)(F)F)cc3)ccc2O[C@@H]1CN(C)Cc1ccc(-c2ccccc2)cc1	active
C[C@@H]1CCCCO[C@H](CN(C)Cc2ccc(C(F)(F)F)cc2)[C@@H](C)CN([C@@H](C)CO)C(=O)c2cc(NC(=O)C3CCCCC3)ccc2O1	active
O=C(O[C@@H]1O[C@@H]2COC(=O)c3cc(Oc4c(C(=O)O)cc(O)c(O)c4O)c(O)c(O)c3-c3c(cc(O)c(O)c3O)C(=O)O[C@H]2[C@H](OC(=O)c2cc(O)c(O)c(O)c2)[C@H]1OC(=O)c1cc(O)c(O)c(O)c1)c1cc(O)c(O)c(O)c1	inactive
Cc1ccc(S(=O)(=O)N(C)C[C@@H]2Oc3cc(C#Cc4ccncc4)ccc3S(=O)(=O)N([C@H](C)CO)C[C@@H]2C)cc1	active
COCC(=O)N(C)C[C@H]1Oc2cc(C#CC(C)(C)O)ccc2S(=O)(=O)N([C@H](C)CO)C[C@@H]1C	inactive
CC(=O)c1ccccc1OC[C@@H](O)CN(CCO)CCO	inactive
C[C@@H]1CN([C@@H](C)CO)C(=O)c2cccc(NC(=O)CCCCCC(=O)Nc3ccccc3N)c2O[C@@H]1CN(C)Cc1ccccc1	inactive
